Laboratory results taken from PubChem BioAssay (NCI).
About 79,000 compounds went through this panel and 15% of them were active in at least one assay; those are over-represented in the sample as a whole. Unmarked numbers belong to inactive results. Activity calls are given as the source filed them. No stated cut-off is given here; in the data, active means growth inhibition above about 70%; inactive means the rest. *1 amine or outer side, *2 acyl side, *3 side chain or, on linkers, in order; H or OH if unused. Where a SMILES comes first, the peptide text is derived from it. [ ]: non-standard residue; d: D form. The star is where a group is joined. X5 = CCC(=O)CC1CC(C)CC(C(=O)[*:2])N1[*:1]; X4 = CCCCCCCCC(C)C(=O)*; Aib = CC(C)(N)C(=O)O; X6 = CC(CN(C)CCO)N*

Experiments:
[1] = NCI Yeast Anticancer Drug Screen. Data for the rad50 strain (AID 155);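 further: 0% = growth of vehicle-only cultures of the same strain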; details: S. cerevisiae rad50 strain growth inhibition, hits give high values
Procedure, shortened: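 Readout: growth inhibition relative to vehicle-treated cultures. Compound exposure was carried out in a genetically defined yeast strain deficient in DNA damage repair.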

[2] = NCI Yeast Anticancer Drug Screen. Data for the mec2-1 strain (AID 157); details: S. cerevisiae mec2-1 strain, hits give high values
Procedure, shortened: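 Growth inhibition is read against vehicle-treated controls after compound exposure of the mec2-1 yeast strain, which is defective in DNA damage repair or cell cycle control.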

[3] = NCI Yeast Anticancer Drug Screen. Data for the sgs1 mgt1 strain (AID 161);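 further: 0% = growth of cultures given vehicle only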; details: S. cerevisiae sgs1 mgt1 strain, hits give high values
Procedure, shortened: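 This yeast growth screen uses a strain with defined DNA-repair lesions; compound-treated growth is compared with vehicle-treated growth.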

[4] = NCI Yeast Anticancer Drug Screen. Data for the cln2 rad14 strain (AID 165);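 further: 0% = growth equal to vehicle treated cultures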; details: S. cerevisiae cln2 rad14 strain, hits give high values
Procedure, shortened: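 Growth inhibition, relative to vehicle-treated controls, is the read-out. The test organism is a yeast strain with defined genetic alterations, cln2 rad14.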

[5] = NCI Yeast Anticancer Drug Screen. Data for the bub3 strain (AID 167); details: S. cerevisiae bub3 mutant strain, hits give high values
Procedure, shortened: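 Readout: yeast growth inhibition, expressed relative to vehicle-only wells. The test organism is a mutant strain from a panel with lesions in DNA repair or checkpoint genes.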

[6] = NCI Yeast Anticancer Drug Screen. Data for the mlh1 rad18 strain (AID 175); details: S. cerevisiae mlh1 rad18 strain growth inhibition, hits give high values
Procedure, shortened: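 Cells of a genetically altered yeast strain, deficient in DNA damage repair, were treated with compound. Their growth was then compared with that of vehicle-treated cultures to give inhibition.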

[7] = at 5.0 µM (retest, dose inferred, filed as 0.5)
[8] = at 50.0 µM (retest, dose inferred, filed as 5.0)

SMILES	growth inhibition [1, 7]	growth inhibition [1, 8]	growth inhibition ([1]; at 50.0 µM)	growth inhibition [2, 7]	growth inhibition [2, 8]	growth inhibition ([2]; at 50.0 µM)	growth inhibition [3, 7]	growth inhibition [3, 8]	growth inhibition ([3]; at 50.0 µM)	growth inhibition [4, 7]	growth inhibition [4, 8]	growth inhibition ([4]; at 50.0 µM)	growth inhibition [5, 7]	growth inhibition [5, 8]	growth inhibition ([5]; at 50.0 µM)	growth inhibition [6, 7]	growth inhibition [6, 8]	growth inhibition ([6]; at 50.0 µM)
Cc1oc2c(C)c3oc(=O)cc(C)c3cc2c1CCl	27%	94% (active)	54.4%	32%	97% (active)	75.5% (active)	27%	95% (active)	87% (active)	19%	89% (active)	67.5%	41%	97% (active)	84.1% (active)	47%	96% (active)	90.7% (active)
Cn1c(COC(=O)NC2CCCCC2)c(COC(=O)NC2CCCCC2)c2ccc3cc(Cl)c(Cl)cc3c21	8%	31%	18.1%	-5%	8%	23.2%	-3%	29%	56.5%	15%	12%	49.2%	15%	30%	72.7% (active)	9%	11%	21.8%
CCCCCCCCC(C)C(=O)N1CCCC1C(=O)N1C(CC(=O)CC)CC(C)CC1C(=O)NC(C)C(=O)NC(C)(C)C(=O)NC(C)(C)C(=O)NC(C(=O)NC(C)C(=O)NC(C)(C)C(=O)NC(C)(C)C(=O)NC(C)CN(C)CCO)C(C)CC (configuration not stated) (X4-P[X5]A[Aib][Aib]IA[Aib][Aib]-X6; configuration not given here)	98% (active)	100% (active)	91.6% (active)	99% (active)	100% (active)	93.5% (active)	99% (active)	100% (active)	92.8% (active)	99% (active)	99% (active)	90.9% (active)	99% (active)	99% (active)	92.4% (active)	99% (active)	99% (active)	89.7% (active)
COc1cc(OC)c(/C=C/c2c3ccccc3cc[n+]2C)c(OC)c1	66%	77% (active)	61.6%	33%	54%	49.5%	67%	84% (active)	69.5%	46%	64%	9.85%	67%	79% (active)	59.3%	50%	68%	54.1%
